In the supplement of paper PMC6555819:

Legend:
Assay in all cases: PBM binding z-score (relative to random genomic background probes); higher = stronger binding; sequences stand for … in GC…GCGATTGACAGCGTAGAATGAAGG
[1] = system: FXR:RXRa (NR concentration 270 nM, RXRa partner concentration 90 nM)
Outline: (§1)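 Custom Agilent 4×180K protein-binding microarrays carried double-stranded probes, each with a 34-nt variable region. These regions held direct-repeat seeds, single-nucleotide variants, half-site ablations and random human genomic background sequences. Ligand-free nuclear receptor dimers were incubated on the arrays for 1 h, antibodies against each partner (one per run) detected binding, and scanned fluorescence was regression-normalized. Binding z-scores take the random background probes as reference.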

[2] = system: LXRa:RXRa (NR concentration 270 nM, RXRa partner concentration 90 nM)
Outline: as §1

[3] = system: LXRa homodimer (NR concentration 270 nM)
Outline: as §1

[4] = system: LXRb:RXRa (NR concentration 270 nM, RXRa partner concentration 90 nM)
Outline: as §1

[5] = system: LXRb homodimer (NR concentration 270 nM)
Outline: as §1

[6] = system: PPARa:RXRa (NR concentration 270 nM, RXRa partner concentration 90 nM)
Outline: as §1

[7] = system: PPARg:RXRa (NR concentration 180 nM, RXRa partner concentration 90 nM)
Outline: as §1

[8] = system: PPARg:RXRa 270nM:90nM, anti-RXR (NR concentration 270 nM, RXRa partner concentration 90 nM)
Outline: as §1

[9] = system: PPARg:RXRa 30nM:10nM, anti-RXR (NR concentration 30 nM, RXRa partner concentration 10 nM)
Outline: as §1

[10] = system: PPARg:RXRa 90nM:30nM, anti-RXR (NR concentration 90 nM, RXRa partner concentration 30 nM)
Outline: as §1

[11] = system: PPARg:RXRa DBDmut IVT, anti-RXR (DBD mutation: RXRa K156A/R161A, NR concentration 270 nM, RXRa partner concentration 90 nM)
Outline: as §1

[12] = system: PPARg:RXRa IVT, anti-PPARg (NR concentration 270 nM, RXRa partner concentration 90 nM)
Outline: as §1

[13] = system: PPARg DBDmut:RXRa IVT, anti-PPARg (DBD mutation: PPARg1 K132A/R137A, NR concentration 270 nM, RXRa partner concentration 90 nM)
Outline: as §1

[14] = system: PPARg DBDmut IVT, anti-PPARg (DBD mutation: PPARg1 K132A/R137A, NR concentration 270 nM)
Outline: as §1

[15] = system: PPARg homodimer (NR concentration 180 nM)
Outline: as §1

[16] = system: PXR:RXRa (NR concentration 270 nM, RXRa partner concentration 90 nM)
Outline: as §1

[17] = system: PXR homodimer (NR concentration 270 nM)
Outline: as §1

[18] = system: RARa:RXR (NR concentration 270 nM, RXRa partner concentration 90 nM)
Outline: as §1

[19] = system: RARa homodimer (NR concentration 270 nM)
Outline: as §1

[20] = system: RARb:RXRa (NR concentration 270 nM, RXRa partner concentration 90 nM)
Outline: as §1

| Sequence | PBM binding z-score [1] | PBM binding z-score [2] | PBM binding z-score [3] | PBM binding z-score [4] | PBM binding z-score [5] | PBM binding z-score [6] | PBM binding z-score [7] | PBM binding z-score [8] | PBM binding z-score [9] | PBM binding z-score [10] | PBM binding z-score [11] | PBM binding z-score [12] | PBM binding z-score [13] | PBM binding z-score [14] | PBM binding z-score [15] | PBM binding z-score [16] | PBM binding z-score [17] | PBM binding z-score [18] | PBM binding z-score [19] | PBM binding z-score [20] |
| --- | --- | --- | --- | --- | --- | --- | --- | --- | --- | --- | --- | --- | --- | --- | --- | --- | --- | --- | --- | --- |
| CCTTACGGGTCATTGACAGGTTATAGCATTTGGA | 5.92 | 4.79 | 1.1 | 3.85 | 0.271 | 5.27 | 3.6 | 4.06 | 1.55 | 2.75 | 2.34 | 2.72 | 0.642 | 0.325 | 2.77 | 3.94 | 0.591 | 4.67 | 0.122 | 3.64 |
| ATCTCTAGGTAAAGTTCAATGAAAGATCGATAGA | 2.28 | 3.13 | 2.86 | 2.25 | 1.31 | 3.32 | 4.11 | 5.15 | 3.34 | 4.82 | 2.42 | 3.05 | 1.44 | 1.47 | 1.79 | 3.02 | 2.63 | 1.92 | 2.05 | 3.19 |
| CCTAGCAGGCCATTCTGGGTCACTCAAGGCTTGA | 2.69 | 4.53 | 0.0938 | 2.17 | -0.726 | 2.61 | 0.687 | 1.16 | -0.704 | 0.4 | 3.36 | 3.51 | -0.645 | -1.57 | 0.115 | 1.61 | -0.27 | 1.71 | -0.611 | 1.75 |
| CAAACTAGGTCAAGGTCAAAGACGGTTTGTGCCA | 6.55 | 5.25 | 3.28 | 4.37 | 1.4 | 6.32 | 9.9 | 8.3 | 6.78 | 8.62 | 8.62 | 8.85 | 4.67 | 5.73 | 5.24 | 4.88 | 2.2 | 5 | 2.69 | 5.16 |
| TCTAGTTGGGCAAAGGTCACACACTCGAAATGCG | 5.48 | 5.45 | 3.14 | 5.08 | 0.789 | 6.58 | 10.4 | 9.73 | 9.07 | 10.3 | 2.75 | 5.71 | 0.687 | 1.14 | 5.11 | 5.64 | 1.26 | 6.56 | 2.44 | 5.1 |
| TCTTGTAGATCAAATGTTAAGAAAGCCGAAGCCT | 0.704 | 0.517 | -0.184 | 0.216 | 0.123 | 1.15 | 1.12 | 3.42 | 3.84 | 3.61 | 2.21 | 0.573 | 0.744 | 0.647 | 0.284 | 0.199 | 0.012 | 0.519 | 0.868 | -0.134 |
| ATCTCTAGGTAAAAGTTCAGAGAATCCCGAGGAT | 1.14 | 1.55 | 1.43 | 1.03 | 0.872 | 4.35 | 8.44 | 7.88 | 7.79 | 9.43 | 2.03 | 3.83 | 1.22 | 1.3 | 1.38 | 1.99 | 1.55 | 1.76 | 1.49 | 2.5 |
| TCTTGTAGATCAATAGAGGTTAAAAAAGTGCGCT | 0.88 | 4.42 | 1.13 | 2.5 | 0.00759 | 2.06 | 0.202 | 1.65 | 2.75 | 2.06 | 1.82 | 1.24 | 0.792 | 0.476 | 0.579 | 2.56 | 0.23 | 1.79 | 0.767 | 0.762 |
| AGAACGAGGGCACGCTGAGTTGCTAGCAGAGTAG | 0.473 | 0.348 | -0.756 | -0.279 | -1.02 | 2.05 | 1.85 | 1.6 | 0.179 | 0.707 | 4.16 | 3.97 | -0.0983 | -0.499 | -0.0627 | 0.539 | -0.605 | 0.617 | -0.905 | 2.43 |
| ATATGTAGGTTAGCTGGGGTCAATCAGACTAGGC | 4.21 | 5.44 | 1.4 | 4.65 | 1.47 | 5.14 | 5.84 | 5.34 | 2.61 | 4.68 | 6.88 | 6.36 | 2.08 | 1.26 | 2.34 | 6 | 1.44 | 5.08 | 1.21 | 3.04 |
| TCTTGTAGATCAGGAGGTTAAGAAAGCTGGCCAA | 0.046 | 0.738 | 0.262 | 0.752 | -0.475 | 1.46 | -0.25 | 1.8 | 2.55 | 2.11 | 1.51 | 0.654 | 0.143 | -0.244 | 0.0785 | 0.352 | -0.154 | 0.854 | -0.318 | 0.586 |
| TCTAGTTGGTCAGAGGTCACACACTCGAAATGCG | 4.94 | 4.85 | 3.21 | 4.9 | 1.13 | 5.55 | 9.31 | 8.56 | 7.99 | 9.17 | 2.47 | 4.96 | 1.28 | 0.861 | 4.45 | 5.4 | 1.74 | 5.99 | 1.84 | 4.49 |
| ATCGAAAGGTTGACGAGGTGAGTATACACCGTTT | 1.11 | 0.773 | -0.233 | 0.764 | -0.00698 | 1.79 | 0.968 | 0.974 | 0.581 | 0.771 | 0.0825 | 1.03 | 0.76 | 1.04 | 0.684 | 0.914 | 0.374 | 1.25 | 0.63 | 1.79 |
